Hits are enriched below; roughly 4.2% of the tested compounds scored in any of these assays.
D1 potentiator = potentiators of human D1 dopamine receptor | P21728 | potentiation, % at 10 µM | actives 0.036% (n = 360,000) | HEK293 TREx D1 cells, calcium flux, dopamine EC20 potentiation | AID 504651; in the data active = potentiation above about 30%; note: 0% is about no effect
Target sequence (P21728 whole entry, looked up): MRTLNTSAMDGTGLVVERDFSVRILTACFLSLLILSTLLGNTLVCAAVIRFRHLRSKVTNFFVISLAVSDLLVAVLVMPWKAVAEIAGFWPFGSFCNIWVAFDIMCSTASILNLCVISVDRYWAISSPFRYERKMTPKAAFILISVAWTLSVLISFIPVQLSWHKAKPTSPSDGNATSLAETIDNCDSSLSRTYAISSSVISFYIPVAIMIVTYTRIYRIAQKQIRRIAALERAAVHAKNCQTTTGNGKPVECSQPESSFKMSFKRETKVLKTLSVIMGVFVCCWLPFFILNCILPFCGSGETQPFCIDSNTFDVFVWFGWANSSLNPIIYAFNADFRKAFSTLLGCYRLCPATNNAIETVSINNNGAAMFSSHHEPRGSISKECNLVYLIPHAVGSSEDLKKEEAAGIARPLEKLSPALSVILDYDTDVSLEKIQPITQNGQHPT
TRPV1 potentiator = human TRPV1 potentiation; Q8NER1; TRPV1-expressing cells, Fluo-8 calcium influx, capsaicin EC20 potentiation; potentiation, % at 8.33 µM; actives 0.02% (n = 320,000); in the data active = potentiation above about 80%; inconclusive = between about 30% and that limit; note: 0% is about no effect
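TRPV1-expressing cells were cultured overnight at 35.5C and loaded with Fluo-8 calcium dye for 40 to 90 min at room temperature. After a 10 s baseline, compound was added and calcium influx was read kinetically for 3 min (ex 480/em 520 nm).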
TRPV1 agonist = agonists of human vanilloid receptor 1 (TRPV1) | Q8NER1 | TRPV1-expressing cells, Fluo-8 calcium influx, agonist mode | activation, % at 8.33 µM | actives 0.19% (n = 320,000) | AID 540275; in the data active = activation above about 80%; inconclusive = between about 30% and that limit; note: 0% is about no effect
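TRPV1-expressing cells were cultured overnight at 35.5C and loaded with Fluo-8 calcium dye for 40 to 90 min at room temperature. After a 10 s baseline, compound was added and calcium influx was read kinetically for 3 min (ex 480/em 520 nm).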
D1 ag = activates the human D1 dopamine receptor. P21728. HEK293 T-REx D1 cells, calcium flux, agonist mode. activation, % at 2 µM. actives 1% (n = 360,000); in the data active = activation above about 30%; note: 0% is about no effect
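Tetracycline-induced HEK293 TREx D1 cells, force-coupled to calcium signalling, were dye-loaded with a no-wash calcium kit. Compound was pin-added after a 10 s baseline. Fluorescence was read kinetically at 1 cycle/s for 180 s, with calcium rises flagged as agonism.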
D1 antagonist = blocks dopamine activation of the human D1 receptor; P21728; actives 3.2% (n = 360,000); AID 504652; HEK293 TREx D1 cells, calcium flux, dopamine EC80; active compounds read low; activity change, negative = inhibition, % at 10 µM; in the data active = activity change below about -30%; note: % is set by controls: 0 for no effect and ±100 for the full control effect
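Using tetracycline-induced force-coupled D1 Hek293 cells and a calcium dye, signals were followed for 180 s after compound, then for 180 s after EC80 dopamine, to detect inhibitors.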
* = called active by the depositor; ? = inconclusive; · = not tested or not shown; ! = not active in a repeat.

SMILES	D1 potentiator	TRPV1 potentiator	TRPV1 agonist	D1 ag	D1 antagonist
Cc1cc(OC(C)C(=O)N2CCC(c3nc4ccccc4o3)CC2)ccc1Cl (stereo unspecified)	-0.4	·	·	0.9	2.4
Cc1cccc(N2CCN(c3nc4ccccc4c4nc(-c5ccccc5)nn34)CC2)c1C	-5.8	·	·	0.3	-12.8
O=C(Nc1ccc(NC(=O)c2ccc(Cl)c(S(=O)(=O)N3CCOCC3)c2)cc1)c1ccccc1	-0.8	9.2	-1.3	9.0	3.0
[O-][n+]1c2c(c3c4non(O)c4ccc31)CCCC2	-4.5	-3.5	-1.2	20.6	-30.8*
CCOc1ccccc1NC(=O)c1nc(S(=O)(=O)Cc2cccc(C)c2)ncc1Cl	-4.5	8.3	4.2	2.2	-31.3*!
O=C(CSc1nccn1Cc1ccc(F)cc1)Nc1ccc2c(c1)OCO2	-5.1	·	·	0.3	-25.6
Cc1nnc(SCC(=O)Nc2cccc(S(=O)(=O)N(C)c3ccccc3)c2)s1	-1.5	-3.9	12.3	34.3*	5.6
Cc1ccc(NC(=O)COC(=O)C(NS(=O)(=O)c2ccc(Cl)cc2)C(C)O)cc1 (stereo unspecified)	-3.4	0.2	-0.7	7.3	-26.9
CCOc1ccccc1NC(=O)c1sc2nc3c(cc2c1N)CN(Cc1ccccc1)CC3	-3.5	·	·	54.6*	16.5
CC(C)Oc1cccc(C2CC(=O)Nc3cc4c(cc32)OCO4)c1 (stereo unspecified)	-1.1	·	·	67.9*	-32.3*
O=C(NCCN1CCOCC1)c1cc(-c2ccc(Cl)cc2Cl)on1	6.5	-22.3	?	1.1	-34.4*
O=S(=O)(NCCCCNS(=O)(=O)c1c(F)cccc1F)c1ccc2c(c1)OCCO2	-0.3	-0.6	1.6	0.9	-41.2*!
Cc1ccc(Cl)cc1N1CCN(C(=S)NCc2ccco2)CC1	-9.4	-4.9	6.0	0.7	·
CCCn1c(=O)c2sccc2n2c(CCCC(=O)Nc3ccc(Oc4ccccc4)cc3)nnc12	-5.8	·	·	4.4	-11.4
Cc1nn(S(=O)(=O)c2ccccc2)c(C)c1Sc1ccc([N+](=O)[O-])cc1	-9.3	5.7	-1.1	2.3	-33.0*
CSc1ccc(C(=O)C2CCCN(C(=O)c3cccnc3SC)C2)cc1 (stereo unspecified)	2.2	3.8	2.1	9.7	-31.8*
CC(=O)Nc1cccc(C(=O)/C=C/c2ccc(N(C)C)cc2)c1	14.8	-12.4	80.3*	401.4*	6.1
CC(C)(C)c1ccc(S(=O)(=O)N2CCN(Cc3noc(CCC(=O)N4CCCCC4)n3)CC2)cc1	-2.8	·	·	1.0	1.3
CCOC(=O)C1=C(O)C(=O)N(c2ccc(S(N)(=O)=O)cc2)C1c1ccc(Br)cc1 (stereo unspecified)	-1.1	-13.9	3.4	8.4	-1.5
COc1ccc(N2CCN(C(=O)NC3CC(=O)N(c4ccc(OC)cc4)C3)CC2)cc1 (stereo unspecified)	-6.5	9.4	2.5	4.7	-44.5*
COc1ccc(CNC(=O)c2ccc3nc(CCc4ccccc4)oc3c2)c(OC)c1	-2.5	·	·	29.6	-41.9*
CCOc1ccc(C(=O)NCC(c2ccc3c(c2)OCO3)N2CCN(c3ccc(F)cc3)CC2)cc1 (stereo unspecified)	-1.1	·	·	0.9	9.6
COc1ccc(NC(=S)NCCc2c[nH]c3ccccc23)c(OC)c1	-2.9	-5.9	9.4	8.1	-36.2*
CCOc1ccc(NC(=O)N(C)CCc2c(C)nn(C)c2C)cc1	-0.9	·	·	-1.1	-4.1
Cc1cc(Cl)ccc1OC(C)c1nnc(N)s1 (stereo unspecified)	-2.5	?	-1.8	2.6	-48.6*
SMILES	D1 potentiator	TRPV1 potentiator	TRPV1 agonist	D1 ag	D1 antagonist
COc1ccc(NC(=O)COc2ccccc2)cc1NC(=O)c1ccco1	-5.5	28.9	3.6	1.0	-36.7*
CC(NS(=O)(=O)c1ccc(Cl)cc1)C(=O)OCC(=O)Nc1ccc(N(C)C)cc1 (stereo unspecified)	-1.4	-42.2	4.6	0.8	-45.3*
CC1=NNC(=O)C(CC(=O)Nc2ccc(Cl)c(Cl)c2)C1 (stereo unspecified)	-5.5	11.8	4.0	2.6	-35.5*
CSC1=C(C#N)C(c2ccccc2Cl)C2=C(N1)c1ccccc1C2=O (stereo unspecified)	-7.0	?	1.3	-0.9	-42.2*
COc1ccc(CNC2CCSc3ccccc32)cc1OC (stereo unspecified)	-3.0	2.7	-1.8	2.4	-32.1*
CC1CCN(S(=O)(=O)c2ccc3c(c2)c(=O)c(C(=O)NCc2ccc(Cl)cc2)cn3C)CC1	9.2	·	·	-1.3	-5.0
CC1CCCCC12NC(=O)N(CC(=O)Nc1cccc(S(=O)(=O)N3CCCCC3)c1)C2=O (stereo unspecified)	1.3	-1.0	2.4	2.0	-52.9*
CC(=O)c1cc(CN2CCCCC2)cc(OC(C)C)c1	-7.0	3.7	1.2	2.6	-44.6*
CCC(C(=O)NC(C)c1ccccc1)C(=O)NC(C)c1ccccc1 (stereo unspecified)	-4.2	-7.3	7.4	5.2	-7.8
COc1ccccc1N1C(=O)c2cccc3c(N(C)CCO)ccc(c23)C1=O	0.6	?	12.5	55.8*	5.4
Fc1ccccc1CNc1ncnc2sccc12	-4.5	11.7	3.4	9.2	-28.0
COc1ccc(/C=C2\SC(=S)N(CC3CCCO3)C2=O)cc1 (stereo unspecified)	0.5	-9.5	21.8	12.2	1.7
COc1ccc(CNC(=O)c2nc(S(=O)(=O)Cc3ccccc3)ncc2Cl)cc1	-5.6	26.7	1.8	5.5	-36.6*!
Cc1cccc(NC(=O)c2ccccc2SCc2ccc(F)cc2)n1	-0.1	-5.0	19.1	2.5	-34.1*
O=S(=O)(NCCNS(=O)(=O)c1c(F)cccc1F)c1ccc2c(c1)OCCO2	-0.1	·	·	-2.4	-23.8
Clc1ccc(CN2C3=NCCCN3c3ccccc32)cc1	-9.2	-4.7	2.3	71.6*	-60.3*
CCOc1ccc(-n2c(-c3ccc(Br)cc3)cc3c2CC(C)(C)CC3=O)cc1	-0.7	·	·	5.4	-0.7
Nc1nonc1-n1nnc(C(=O)N/N=C/c2ccoc2)c1-c1ccccc1	-7.0	-2.1	3.1	35.4*	17.4
CCCCn1c(CNC(=O)c2ccc(OC)cc2)nnc1SCC(=O)Nc1ccc(OC)cc1	1.4	·	·	1.2	-4.0
COc1nc(-c2ccccc2)ccc1-c1noc(-c2ccccc2F)n1	0.0	4.3	2.0	159.1*	-24.3
CCn1c(SCc2cccc(Br)c2)nnc1-c1nonc1NC(C)=O	3.1	·	·	6.7	12.6
O=c1c2ccccc2n(Cc2cccc(F)c2)c(=O)n1Cc1ccccc1Cl	-0.9	·	·	4.4	1.0
CC(C)CC(=O)Nc1nnc(S(=O)(=O)N(CC(C)C)c2ccccc2)s1	2.5	·	·	-0.1	1.5
N#Cc1cc2cc3c(cc2nc1SCC(=O)OC1CCCCC1)OCO3	5.7	-29.4	?	9.1	-31.6*
Cc1ccc(NC(=O)C2CCCN(C(=O)c3cnn(-c4ccc(F)cc4)c3-n3cccc3)C2)c(Cl)c1 (stereo unspecified)	-2.0	·	·	1.7	-4.7
O=C(CSc1cccc[n+]1[O-])NCC1CCCCC1	1.4	1.4	-1.9	0.2	-69.3*
Cc1cc(C)nc(NS(=O)(=O)c2ccc(NC(=O)COc3ccc(C(C)(C)C)cc3)cc2)n1	2.5	·	·	0.1	7.7
O=C(CCc1nc(-c2cccs2)no1)Nc1cccc([N+](=O)[O-])c1	-1.7	·	·	14.8	-33.9*
COC(=O)c1ccncc1N	-6.7	-3.7	0.0	0.7	·

Assay outcomes deposited in PubChem BioAssay by National Center for Advancing Translational Sciences (NCATS).
